# Compounds with a hit are over-represented: about 2.4% of the library has one in this group of screens.
# ASK1 inh: human ASK1 kinase inhibition, primary screen; Q99683; AlphaScreen MKK6 phosphorylation by ASK1, luminescence; inhibition, % at 7.44 µM; hit rate 0.99% among 22,000; in the data active = inhibition above about 35%;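 note: 0% = median of compound wells and 100% = no enzyme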
# Target sequence (Q99683 whole entry, looked up): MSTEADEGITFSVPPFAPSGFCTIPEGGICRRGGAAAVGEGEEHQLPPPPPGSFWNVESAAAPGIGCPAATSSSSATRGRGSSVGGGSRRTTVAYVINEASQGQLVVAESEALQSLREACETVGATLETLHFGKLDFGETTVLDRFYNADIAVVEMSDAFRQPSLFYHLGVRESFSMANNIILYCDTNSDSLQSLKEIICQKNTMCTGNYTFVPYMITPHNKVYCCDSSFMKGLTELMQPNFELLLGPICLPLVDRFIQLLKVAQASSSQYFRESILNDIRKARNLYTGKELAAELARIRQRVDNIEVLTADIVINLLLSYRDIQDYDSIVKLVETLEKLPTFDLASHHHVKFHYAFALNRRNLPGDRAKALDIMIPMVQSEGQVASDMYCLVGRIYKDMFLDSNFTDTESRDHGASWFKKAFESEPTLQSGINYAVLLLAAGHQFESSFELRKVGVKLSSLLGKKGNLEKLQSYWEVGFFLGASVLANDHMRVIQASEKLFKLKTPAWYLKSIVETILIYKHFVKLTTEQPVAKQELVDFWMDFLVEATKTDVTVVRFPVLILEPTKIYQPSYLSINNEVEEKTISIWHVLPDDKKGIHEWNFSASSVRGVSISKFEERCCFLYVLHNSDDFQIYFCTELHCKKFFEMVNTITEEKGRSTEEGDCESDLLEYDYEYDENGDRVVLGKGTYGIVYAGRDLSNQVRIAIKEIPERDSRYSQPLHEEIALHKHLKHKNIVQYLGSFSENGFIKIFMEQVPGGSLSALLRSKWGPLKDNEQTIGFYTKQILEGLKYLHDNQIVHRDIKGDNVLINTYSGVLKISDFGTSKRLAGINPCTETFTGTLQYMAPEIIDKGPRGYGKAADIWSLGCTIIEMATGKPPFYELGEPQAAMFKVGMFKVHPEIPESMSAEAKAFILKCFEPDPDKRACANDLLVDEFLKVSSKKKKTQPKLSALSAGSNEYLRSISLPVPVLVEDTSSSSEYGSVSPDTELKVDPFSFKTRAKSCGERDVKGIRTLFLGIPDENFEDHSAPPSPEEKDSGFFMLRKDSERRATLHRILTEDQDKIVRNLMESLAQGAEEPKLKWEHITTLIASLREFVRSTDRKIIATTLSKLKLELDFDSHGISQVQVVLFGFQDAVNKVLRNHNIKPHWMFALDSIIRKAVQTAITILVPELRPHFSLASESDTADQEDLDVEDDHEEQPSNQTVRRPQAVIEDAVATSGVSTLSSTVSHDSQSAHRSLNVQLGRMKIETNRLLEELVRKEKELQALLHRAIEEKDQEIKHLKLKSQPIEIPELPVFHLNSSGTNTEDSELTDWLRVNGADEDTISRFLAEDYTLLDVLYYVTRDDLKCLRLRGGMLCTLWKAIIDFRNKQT
# ULK1 primary: human ULK1 kinase inhibition, primary screen | AlphaScreen Atg13 phosphorylation by ULK1, luminescence | inhibition, % at 5.96 µM | AID 1259251 | hit rate 1.9% among 30,000 | O75385; in the data active = inhibition above about 43%;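 note: 0% = median of compound wells and 100% = no enzyme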
# AlphaScreen intf: counter-screen for ASK1 inhibitors: AlphaScreen optical interference; shares compounds with ASK1 inh; hit rate 20% among 220; IC50, µM; AlphaScreen TruHits beads, signal interference counterscreen;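 active = IC50 of 10 µM or lower in the counterscreen; inactive = IC50 above 10 µM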;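 note: loss of AlphaScreen light from TruHits beads alone with no ASK1 enzyme present; potency of signal reduction so a low IC50 flags an assay artifact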
# Active calls of the source: *; i = inactive; . = not tested or not shown.
SMILES,ASK1 inh,ULK1 primary,AlphaScreen intf
Cc1ncn(-c2ccc(Nc3nccc(-c4ccc(C#N)c(N5CCC(O)CC5)c4)n3)cc2)n1,-6,-1,.
Cc1cc(NCCc2ccc(O)cc2)nc(Nc2nc3ccccc3n2C)n1,10,-11,.
Cc1ccc(S(=O)(=O)/N=C2/C(Cl)=C(Cl)C(=O)c3ccccc32)cc1,.,-2,.
NC(=O)c1cc2ccccc2cc1Nc1ccnc(Nc2ccc(N3CCOCC3)cc2)c1,36*,-2,>19
Clc1ccc(-c2cnc(NC3CC3)nc2)cc1,.,2,.
Cc1cnc(Nc2nc3ccccc3n2C)nc1Nc1ccc(N2CCOCC2)cc1,39*,30,>22
COc1cc2nc(Nc3nc4ccccc4n3C)nc(Nc3ccc(NC(C)=O)cc3)c2cc1OC,72*,-52,9.7*
COc1cc(Nc2nc(NCCO)c3ncn(C4CCCCC4)c3n2)cc(OC)c1OC,4,-10,.
Cc1ncn(-c2ccc(Nc3nccc(-c4ccc(C#N)c(N5CCCC(O)C5)c4)n3)cc2)n1 (stereo not drawn),12,3,.
Cc1cnc(Nc2ccc(-n3ccnc3)cc2)nc1NCCc1ccc(O)cc1,-12,29,.
COc1ccc(CNc2nc(Nc3ccc(OC)cc3)nc3c2ncn3C(C)C)cc1,9,-26,.
COc1cc(NC(=O)c2cccc(-n3cc(NC(=O)Nc4ccc(-c5ccccc5)cc4)cn3)c2)cc(OC)c1OC,49*,-30,>19
CNC(=O)c1ccccc1Nc1cc(Nc2ncccn2)ncc1C(F)(F)F,10,19,.
COc1cc(Nc2nc(-c3ccc(C(N)=O)cc3)ncc2C)cc(OC)c1OC,61*,55*,>19
CN1CCN(c2ccc(-c3ccc(C(=O)NCc4cccnc4)s3)cc2)CC1,-14,3,.
COC(CNc1cc(-c2cccnc2)nc(-c2ccncc2)n1)OC,.,-12,.
O=C(NC1CC1)c1ccc(-c2cccc(C(=O)NC3CC3)c2)cc1,12,-2,.
O=C(Cc1ccc(Br)cc1)N1CCC(Nc2ccc3[nH]ncc3c2)C1 (stereo not drawn),-14,8,.
c1ccc2c(c1)OCC(c1nc(N3CCOCC3)c3cc(-c4cn[nH]c4)ccc3n1)O2 (stereo not drawn),37*,-50,>19
COc1ccc(-c2nc3ccc(C(=O)NCCc4ccc(O)cc4)cc3s2)cn1,9,3,.
NC(=O)c1ccccc1Nc1ccnc(Nc2ccc(N3CCOCC3)cc2F)c1,5,-8,.
CN(C)c1cccc(Nc2nc(Nc3ccc(N4CCOCC4)cc3)c3[nH]cnc3n2)c1,36*,-3,i
CC(C)n1c(-c2ccc(C(N)=O)cc2)nc2c(Nc3ccc(Oc4ccccc4)cc3)ncnc21,37*,-29,>20
NC(C(=O)N1CCCN(C(=O)c2ccc3[nH]ncc3c2)CC1)c1ccc(Cl)cc1 (stereo not drawn),3,10,.
Cc1ncn(-c2ccc(Nc3nccc(-c4cc(F)cc(-c5cn[nH]c5C)c4)n3)cc2)n1,48*,6,>19
SMILES,ASK1 inh,ULK1 primary,AlphaScreen intf
COc1cc2nc(Nc3nc4ccccc4n3C)nc(Nc3ccc(N4CCOCC4)cc3)c2cc1OC,67*,-13,i
FC(F)(F)c1ccc(Cn2cnc3c(Nc4ccc5c(c4)OCO5)nc(Nc4ccc(N5CCOCC5)cc4)nc32)cc1,62*,3,i
C/C(CC(=O)Nc1ccc2c(c1)OCCO2)=N\NC(=O)C(=O)NC(C)C,.,11,.
CC(C)n1cnc2c(Nc3ccc(N4CCOCC4)cc3)nc(-c3cccc(N)c3)nc21,4,26,.
Nc1nc(Nc2ccc(N3CCOCC3)cc2)cc(Nc2ccc3c(c2)OCO3)n1,37*,16,>17
COc1cc(Nc2nc(Nc3ccc(NC(C)=O)cc3)c3ncn(C(C)C)c3n2)cc(OC)c1OC,12,10,.
c1cncc(CNc2nc(Nc3cnccn3)nc3nc[nH]c23)c1,8,18,.
CCCNc1nc(Nc2cccc(N(C)C)c2)nc2c1ncn2Cc1ccc(C(F)(F)F)cc1,18,15,.
Cn1cnnc1-c1ccc(Nc2nccc(-c3cc(C#N)cc(N4CCOCC4)c3)n2)cc1,12,-14,.
NC(=O)c1ccc(-c2nc(NCc3cccc(C(F)(F)F)c3)c3ncn(Cc4ccc(C(F)(F)F)cc4)c3n2)cc1,41*,-6,>17
OCC1CCCN1c1nc(NCc2cccnc2)c2ncn(C3CCCCC3)c2n1 (stereo not drawn),1,-14,.
CCCNc1nc(Nc2ccc(N3CCOCC3)cc2)nc2c1ncn2Cc1ccc(C(F)(F)F)cc1,40*,-2,i
COc1ccc(CCNc2nc(Nc3ccc(C(F)(F)F)cc3)nc3c2ncn3Cc2ccc(C(F)(F)F)cc2)cc1,4,-17,.
Cc1nc(NCCN(C)C)cc(-c2ccc(F)cc2)n1,.,8,.
CCCCCCCCn1c(SCCO)nc2c1c(=O)[nH]c(=O)n2C,.,1,.

# Screens: PubChem BioAssay, The Scripps Research Institute Molecular Screening Center
